Source: PubChem BioAssay
Pf Dd2 inh: inhibitors of Plasmodium falciparum Dd2 growth; AID 1347417; Potency, µM (series often up to 28.9 µM), usual class: inhibitors; 120,000 tested, 4.3% active; P. falciparum Dd2 growth, SYBR Green, 72 h; active means well fitted inhibition curve with a large enough effect; further: nearly all actives have a fitted effect of over 65% in size
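Infected erythrocytes (Dd2, 0.3% parasitemia, 2.5% hematocrit final) are added to compound in RPMI-1640/Albumax II medium, grown 72 h at 37C in low oxygen, then lysed with saponin/Triton-X containing SYBR Green and read by fluorescence.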
Each line names hits and unclear results; the compound was inactive in the other large screens. Many of the other results were omitted from the sample, so hits are more common in it than they were.

O=C(NCC(c1ccc2c(c1)OCO2)N1CCOCC1)C(=O)Nc1cccc(Cl)c1 (stereo unspecified)	none
COc1cccc(C(=O)NC2CCN(c3cnn(C)c(=O)c3)CC2)c1OC	none
COc1cccc(-c2cnc3[nH]cc(CC(=O)N4CCN(C)CC4)c3c2)c1	none
CCc1ccc(C2CC(=O)c3c([nH]c(C(=O)OCCOc4ccccc4)c3C)C2)cc1 (stereo unspecified)	Pf Dd2 inh 5µM
NC(=O)CNC(=O)C1=C[C@@H](NC(=O)Nc2ccccc2Br)[C@@H](O)[C@H](O)C1	none
O=C(O)C1=NOC2CN(Cc3cccc(C(F)(F)F)c3)CC12 (stereo unspecified)	none
CN(Cc1ccc(-c2ccccc2)cc1)C(=O)C(C)(C)C	none
Cc1cccc(Cn2c(=O)c(-c3noc(C)n3)c3n(c2=O)CCCCC3)c1	none
CCn1cc(S(=O)(=O)N2CCC(Cc3ncc(C)n3Cc3ccc(F)cc3)CC2)cn1	none
O=C(Cn1ccn2nc(-c3ccccc3)c(CO)c2c1=O)N1CCN(c2ccccc2F)CC1	none
COc1ncc(C(=O)NCc2cccnc2N2CCN(C(C)=O)CC2)cn1	none
COc1ccc(C(=O)Nc2ccc(-c3noc([C@@H]4CCCN4Cc4c[nH]c5ccccc45)n3)cn2)cc1	Pf Dd2 inh 7.94µM
COC(=O)c1c(NC(=O)c2cc(OC)c(OC)c(OC)c2Br)sc2c1CCC(C)C2 (stereo unspecified)	none
CC(=O)Nc1ccc(CN2CCN3C(=O)N(Cc4ccccc4)C[C@H]3C2)cc1	none
CN(CCCO)C(=O)c1cccc(CC2CCNCC2)c1	none
N#Cc1ccc(C(=O)N2CCC3(CC2)NC(=O)N(Cc2ccccc2Cl)C3=O)cc1	Pf Dd2 inh 2.5µM
c1ccc(OCCNc2nc(-c3cccnc3)nc3c2CCNCC3)cc1	Pf Dd2 inh 2.2µM
CC(=O)Nc1cccc2ccc(OCc3nnc(C(=O)N4CCC[C@@H]4c4ccc(Br)cc4)n3Cc3ccccc3)cc12	Pf Dd2 inh 11.2µM
COCC(=O)N1CC[C@@H](CC(=O)O)[C@@H](CCN2CCN(c3ccccc3OC)CC2)C1	none
CCC(=O)N1CCC(Cc2ncc(C)n2C2CC2)C1 (stereo unspecified)	none
CN(C)c1ccc(C(=O)N[C@H]2C[C@H]3C(=O)NC[C@@H](CCC(=O)NCc4cccs4)N3C2)cc1	none
COc1ccc(C(=O)NCCc2noc(-c3ccncc3)n2)cn1	Pf Dd2 inh 2.5µM
CCOc1ccc(-n2c(SCC(=O)NCC3CCCO3)nc3c([nH]c4ccccc43)c2=O)cc1 (stereo unspecified)	none
N#Cc1ccc(S(=O)(=O)N[C@H]2[C@H](O)[C@H](O)C[C@@H]2c2ccc(C(F)(F)F)cc2)cc1	Pf Dd2 inh 11.2µM
Cc1cccc(C(=O)N2CCOc3ccc(CCC(N)=O)cc3C2)c1	none
Cc1ncccc1OC1(C(=O)NCc2n[nH]c3c2CCC3)CCNCC1	none
O=C(O)COCC(=O)N[C@H]1CCN2C(=O)c3cc(/C=C/c4ccccc4)ccc3NC(=O)[C@H]12	none
O=C(Nc1sc2c(c1C(=O)Nc1ccccc1)CCC2)c1ccc(Br)cc1	none
O=C(CN1C(=O)COc2ccc(C(=O)COc3ccccc3F)cc21)NCc1ccco1	none
CN(CC1CCOC1)C(=O)Nc1cccc(C(F)(F)F)c1 (stereo unspecified)	none
CC(=O)Nc1ccccc1-c1nc2ccccc2n(CC(=O)Nc2cccc(C(F)(F)F)c2)c1=O	none
N#CC1CCN(C(=O)c2nc(-c3ccc(F)cc3)c3cnccn23)CC1	none
COc1ccc(CNC(=O)CC[C@]23CC[C@](C)(O)C[C@H]2C(C)(C)C[C@@H]3NCc2ccccn2)cc1	Pf Dd2 inh 7.9µM
CN1CCC([C@@H]2CN(C(=O)c3nn(C)c4ccccc34)C[C@H]2C(N)=O)CC1	none
CC(C)(C)c1cc(CC2(NCc3ccc(Cl)cc3)COC2)no1	none
Cc1cnc(C(=O)N2[C@@H]3CC[C@H]2CC(NC(=O)c2ccc(F)cc2)C3)cn1 (stereo partly specified)	none
CCC(=O)NCCc1nc2cc(NC(=O)c3cccc(Br)c3)ccc2n1C	none
COC(=O)CO[C@@H]1CO[C@H]2[C@@H]1OC[C@@H]2NC(=O)Nc1cccc(C(F)(F)F)c1	none
Cc1cc(CNC(=O)c2cc(-c3ccccc3)cc3c2OCCN3C)no1	none
Cc1noc(-c2ccn3c(CNC(=O)Cc4cccc(F)c4)nnc3c2)n1	none
Cc1ccc(C)c(CN2C(=O)c3ccccc3S(=O)(=O)c3ccc(C(=O)NCCCN4CCCC(C)C4)cc32)c1 (stereo unspecified)	Pf Dd2 inh 4µM
Cc1ccc2nc(CN(C)Cc3cc(=O)c4cc(C(N)=O)ccc4[nH]3)[nH]c2c1	none
Cc1cc2cc(-c3c(C)noc3C)nc(N(C)CCN(C)C)c2o1	Pf Dd2 inh 2µM
CCCNC(=O)CCSc1nc(-c2ccc3c(c2)OCO3)cc(C(F)(F)F)n1	Pf Dd2 inh 5µM
CCOc1ccccc1NC(=O)N1CC(C)Oc2ccc(Cl)cc21 (stereo unspecified)	none
O=Cc1cccc(-c2cncc(C(=O)O)c2)c1	none
COC(=O)c1ccc(Cn2nnc3c(=O)[nH]c(C4CCCN(S(=O)(=O)c5ccccc5)C4)nc32)cc1 (stereo unspecified)	none
CCCNC(=O)c1cc2c(s1)CCN(C(C)=O)C2	none
CCOCCn1c(=O)[nH]c2cc(C(=O)NCCN3CCCC3=O)ccc21	none
Cc1ccc(C#N)c(N2CC[C@@H](c3ccc4c(c3)OCO4)[C@H](O)C2)n1	none
CN(Cc1cc2cc(F)ccc2[nH]1)C(=O)C1CCC(=O)N(C2CCCC2)C1 (stereo unspecified)	none
O=C(Nc1ccc2c(c1)CN(Cc1ccc(Cl)cc1)C(=O)CO2)c1ccccc1	none
COc1ccc(N2C(=O)C3(CCCCC3)C2C(=O)NCCN2CCc3ccccc3C2)cc1 (stereo unspecified)	Pf Dd2 inh 8.91µM
